Results filed as inconclusive are left out. Calls of active or inactive are those of the source. Calls follow the shape of the dose curve; as a rule, active = well fitted inhibition curve with a large enough effect in the signal ratio in the repeat runs (not every such curve was filed as active); inconclusive = weak or mixed curves, or effect the other way; inactive = no such curve, though single readings can be large or run the other way; the % refers to the signal ratio.
% is scaled to controls: 0 for no effect and ±100 for the full control effect.

The target of this assay is Androgen receptor (Homo sapiens) (UniProt P10275). In words: qHTS assay to identify small molecule antagonists of the androgen receptor (AR) signaling pathway (AID 743035). To be noted: HEK293 AR-UAS-bla, R1881-stimulated, beta-lactamase FRET, 16 h; series mostly up to 58.5 µM. From the text: National Center for Advancing Translational Sciences [NCATS]
Androgen receptor (Homo sapiens), sequence (P10275 whole entry, looked up): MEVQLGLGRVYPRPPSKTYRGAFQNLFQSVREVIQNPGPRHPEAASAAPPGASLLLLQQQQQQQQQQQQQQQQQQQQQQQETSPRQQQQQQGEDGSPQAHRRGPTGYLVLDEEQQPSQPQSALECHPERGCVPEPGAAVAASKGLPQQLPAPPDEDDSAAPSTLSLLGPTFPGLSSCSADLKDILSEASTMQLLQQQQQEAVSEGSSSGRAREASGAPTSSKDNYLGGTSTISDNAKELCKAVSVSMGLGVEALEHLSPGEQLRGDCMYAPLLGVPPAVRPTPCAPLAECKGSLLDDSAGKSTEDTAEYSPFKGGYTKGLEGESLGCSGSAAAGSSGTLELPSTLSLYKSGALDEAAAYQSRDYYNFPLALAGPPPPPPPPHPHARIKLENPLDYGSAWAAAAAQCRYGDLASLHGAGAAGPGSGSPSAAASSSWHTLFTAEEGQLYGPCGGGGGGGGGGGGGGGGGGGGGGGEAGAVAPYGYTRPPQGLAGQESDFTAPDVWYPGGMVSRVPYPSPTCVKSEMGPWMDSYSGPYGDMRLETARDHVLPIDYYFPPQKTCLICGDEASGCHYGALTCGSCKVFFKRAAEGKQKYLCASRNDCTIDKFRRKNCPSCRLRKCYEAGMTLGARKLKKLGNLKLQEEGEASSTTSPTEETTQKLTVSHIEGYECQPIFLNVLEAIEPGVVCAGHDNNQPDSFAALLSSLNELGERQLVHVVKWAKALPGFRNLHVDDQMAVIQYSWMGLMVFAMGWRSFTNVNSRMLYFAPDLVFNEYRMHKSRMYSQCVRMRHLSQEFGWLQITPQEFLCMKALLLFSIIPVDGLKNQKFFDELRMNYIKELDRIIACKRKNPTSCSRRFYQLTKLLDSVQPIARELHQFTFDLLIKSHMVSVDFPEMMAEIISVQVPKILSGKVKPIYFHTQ
NIH Chemical Genomics Center [NCGC]
U.S. Environmental Protection Agency [EPA]
National Institutes of Environmental Health Sciences [NIEHS]
National Toxicology Program [NTP]
U.S. Food and Drug Administration [FDA]
Androgen receptor (AR), a nuclear hormone receptor, plays a critical role in AR-dependent prostate cancer and other androgen related diseases. Endocrine disrupting chemicals (EDCs) and their interactions with steroid hormone receptors like AR may cause disruption of normal endocrine function as well as interfere with metabolic homeostasis, reproduction, developmental and behavioral functions. To identify the compounds that inhibit AR signaling, GeneBLAzer AR-UAS-bla-GripTite cell line (Invitrogen, Carlsbad, CA, USA) containing a beta-lactamase reporter gene under control of an Upstream Activator Sequence (UAS) stably integrated into HEK293 cells was used to screen the Tox21 10K compound library.
Tox21 Assay Protocol Summary:
AR-bla cells were dispensed at 2,000 cells/5 uL of assay medium per well into black wall/clear-bottom 1536-well plates using a Multidrop Combi (ThermoFisher Scientific, Waltham, MA) dispenser. After the assay plates were incubated at a 37C and 5% CO2 for 4 hr, 23 nL of compounds dissolved in DMSO, positive controls or DMSO only was transferred to the assay plate by a Pintool station (Kalypsys, San Diego, CA), followed by addition of 1 uL of agonist (R1881) in culture medium using a Bioraptr Flying Reagent Dispenser (FRD) workstation (Beckman Coulter, Indianapolis, IN, USA). The plates were incubated at a 37C and 5% CO2 for 16 h. After 1 uL of LiveBLAzerTM B/G FRET substrate was added using a Bioraptr FRD, the plates were incubated at room temperature for 2 h and fluorescence intensity was measured by an Envision plate reader (PerkinElmer, Shelton, CT).
(In general: Quantitative high-throughput screening tests each substance at several concentrations.)
For `N[C@H]1C(O)O[C@H](CO)[C@@H](O)[C@@H]1O` (stereo partly drawn), the call was inactive. Still for that read-out and setting: as for `CC12CCCC=C1C(=O)OC2=O` (stereo not drawn), the entry is “inactive”; as for `COC(C)(C)CC(C)=O`, “inactive”. On the same count and under the same terms, as for `C[C@@H](CN1CC(=O)NC(=O)C1)N1CC(=O)NC(=O)C1`, the entry is “inactive”; as for `O=C[C@@H](O)[C@H](O)[C@H](O)CO`, “inactive”. Take `NNC(=O)OCc1ccccc1`: the result was inactive. As for `CCCC(=O)C(CC)Sc1ccoc1C` (stereo not drawn), the compound was classed as inactive. Same read-out and setting: next, `CC(=O)OC1CCC(C(C)(C)C)CC1` (stereo not drawn): “inactive”. For the compound `CCCCCCCCC1CO1` (stereo not drawn), the compound was called inactive. As for `N#Cc1ccccc1C#N`, the compound was called inactive. On to `C=C(C)C(=O)OCCCC`, for which the result was inactive.

`CCCCCCCCCCCCCCCCN(C)C`: the activity change, negative = inhibition is -9.68% [at 7.04 µM] (inactive).

Consider `Nc1cc(S(=O)(=O)O)ccc1O`, for which the outcome was inactive. `Cc1ccc2cccnc2c1`: the outcome was inactive. Same read-out and setting: as for `Cc1ccc(N)nc1`, the entry is “inactive”. In the case of `CC1(C)C(=O)C(C)(C)C1=O`, the outcome was inactive.

For `CC(C)CC(O)Cc1ccccc1` (stereo not drawn), the result was inactive. For `C/C(=N\O)c1ccc(OCC(=O)N2CCCCC2)cc1`, the result was inactive. In the case of `CCc1ncc(C)[nH]1`, the result was inactive. With `C/C(Cl)=C/CCl`, the compound was classed as inactive. The same measure, in the same setting: as for `C=CCN1CCc2nc(N)sc2CC1`, the entry is “inactive”; as for `O=C1c2ccccc2C(=O)N1CO`, “inactive”. On to `CN(C)c1cc(NC(=O)CNC(C)(C)C)c(O)c2c1C[C@H]1C[C@H]3[C@H](N(C)C)C(=O)C(C(N)=O)=C(O)[C@@]3(O)C(=O)C1=C2O`, for which the outcome was inactive. With `CC(O)C(CO)C(C)O` (stereo not drawn), the result was inactive. As to `CC(C)(C)NCC(O)COc1cccc2c1CCC(=O)N2` (stereo not drawn), the call was inactive. Regarding `Cc1ccc(O)c(C(=O)c2ccccc2)c1`, the compound was called inactive.

With `CCOC(=O)[C@H](CCc1ccccc1)N[C@H]1CS[C@H](c2cccs2)CN(CC(=O)O)C1=O`, the call was inactive.

In the case of `COc1cc(OC)cc(OC)c1`, the compound was called inactive.
